High-throughput results from PubChem BioAssay.
Chlamy TAG: increases triacylglycerol in Chlamydomonas reinhardtii; Chlamydomonas reinhardtii TAG, Nile Red fluorescence, 72 h; calls only at 10 µM (by protocol); 44,000 compounds, 0.84% hits; call rule not given here;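 note: hits raise Nile Red signal meaning more stored TAG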
Each line names hits and unclear results; the compound was inactive in the other large screens. Shown is part of a subset that was picked to be rich in hits.

O=C(O)C1C2C=CC(C2)C1C(=O)N(Cc1ccccc1)Cc1ccccc1 (stereo not given)	none
Cc1cc(Br)ccc1OCCCCN1CCOCC1	none
COc1cc(C(C#N)=Cc2ccc(Cl)cc2)c([N+](=O)[O-])cc1OC	none
O=C(CCc1ccccc1)Nc1ccc(Br)cc1F	none
CCc1c(C)sc(NC(=O)CCC(=O)O)c1C(N)=O	none
O=[N+]([O-])c1ccccc1/C=C/CN1CCN(c2cccc(Cl)c2)CC1	none
O=C(COc1cccc([N+](=O)[O-])c1)Nc1ccc(-c2nnc(-c3ccccc3)o2)cc1	none
CN1CCN(CCCOc2cc(Cl)ccc2Cl)CC1	Chlamy TAG active
CC(C)c1ccc(NS(=O)(=O)c2cccs2)cc1	none
Cc1c(C(=O)NCc2ccccc2)cccc1[N+](=O)[O-]	none
Clc1cc(Br)ccc1OCCCCN1CCCC1	none
CC1CCCN(C2CCN(C3CCCCC3)CC2)C1 (stereo not given)	none
COc1ccc(Cl)cc1NS(=O)(=O)c1cc(Cl)ccc1OC	none
Cn1c(SCC(=O)NCc2ccccc2)nnc1-c1ccc(NC(=O)c2ccccc2F)cc1	none
O=C(Nc1ccc(-c2nc3ccccc3[nH]2)cc1)C1CC1	none
CC(=O)N(C1=C(N(C)C)C(=O)c2ccccc2C1=O)c1cccc(Cl)c1	none
O=C(O)CCSCC(=O)c1ccc(NS(=O)(=O)c2ccccc2)cc1	Chlamy TAG active
O=C(Nc1ccccc1)NC1CCCC1	none
c1ccc(-c2ccccc2OCCCN2CCOCC2)cc1	none
COc1ccc(NC(=O)c2ccc(N(Cc3ccccc3Cl)S(C)(=O)=O)cc2)cc1	none
O=C(Nc1ccc([N+](=O)[O-])cc1)/C(=C\c1ccco1)NC(=O)c1ccco1	none
COc1cccc(CN2CCN(C(=O)C(c3ccccc3)c3ccccc3)CC2)c1OC	none
O=C1CC(N2CCN(C/C=C/c3ccccc3)CC2)C(=O)N1c1ccc(Cl)cc1 (stereo not given)	none
CCN1CCN(C2CCC(C(C)(C)C)CC2)CC1 (stereo not given)	Chlamy TAG active
CCOc1ccc(C(=O)Nc2cccc([N+](=O)[O-])c2)cc1Cl	none
O=[N+]([O-])c1ccccc1S(=O)(=O)N1CCN(c2ccc(F)cc2)CC1	none
COc1cccc(C(=O)Nc2ccc(-c3nc4ccccc4s3)c(O)c2)c1	none
NS(=O)(=O)c1ccc(CNC(=O)c2cc(-c3ccc4c(c3)OCO4)nc3ccccc23)cc1	none
O=C(Nc1cccc([N+](=O)[O-])c1)c1ccccc1Cl	none
C=C(C)[C@@H]1CC=C(CNc2ccc(OC)c(OC)c2)CC1	none
COc1ccc(-c2noc(COc3ccc(Br)cc3C)n2)cc1OC	none
COc1cc(Cl)c(S(=O)(=O)NCCCN2CCOCC2)cc1Cl	Chlamy TAG active
O=C(Nc1ccc([N+](=O)[O-])cc1)c1cccc(Cl)c1Cl	Chlamy TAG active
c1ccc(CN2CCN(C3C4CC5CC(C4)CC3C5)CC2)cc1 (stereo not given)	none
CCC(=O)N1CCN(c2ccc([N+](=O)[O-])c(NCCc3ccc(OC)c(OC)c3)c2)CC1	none
COc1cc(C)c(CN2CCN(Cc3ccc4c(c3)OCO4)CC2)cc1C	Chlamy TAG active
O=C(Nc1ccccc1C(=O)Nc1ccccc1Cl)c1ccncc1	Chlamy TAG active
COc1cc(C)c(S(=O)(=O)NCCN2CCOCC2)cc1C	none
C=CCc1cc(C)ccc1OCCOCCN1CCOCC1	none
COc1ccc(NC(=O)COc2cc(Cl)c(Cl)cc2Cl)cc1OC	none
CCOc1cc(C(=O)Nc2ccc([N+](=O)[O-])cc2Cl)cc(OCC)c1OCC	none
CC(=O)N1CCN(C2CCCCCC2)CC1	none
Cc1cc(I)ccc1NC(=O)CCN1C(=O)c2cccc([N+](=O)[O-])c2C1=O	none
O=C(C1COc2ccccc2O1)N1CCN(Cc2ccccc2)CC1 (stereo not given)	Chlamy TAG active
Cc1ccccc1NC(=O)c1c(C)nc2sc(C(N)=O)c(N)c2c1-c1cccc(F)c1	none
CN(C)C1=C(Nc2cccc(Cl)c2)C(=O)c2ccccc2C1=O	none
O=C(COc1ccc(Cl)cc1Br)NCCN1CCOCC1	none
O=C(O)C1CC=CCC1C(=O)Nc1ccc(F)cc1F (stereo not given)	Chlamy TAG active
O=C(CSc1nc2ccc([N+](=O)[O-])cc2[nH]1)Nc1ccc(Cl)cc1Cl	none
COc1ccc(C(=O)Nc2cccc(NC(=O)c3ccccc3Cl)c2)cc1Br	none
COc1ccccc1C(=O)N1CCN(C(=O)C(c2ccccc2)c2ccccc2)CC1	Chlamy TAG active
C=CCc1cc(Cl)ccc1OCCN1CCN(C)CC1	Chlamy TAG active
O=[N+]([O-])c1ccccc1OCCCN1CCOCC1	none
O=C(CNc1cccc(Br)c1)c1ccc([N+](=O)[O-])cc1	none
OCCN1CCN(C2C3CC4CC(C3)CC2C4)CC1 (stereo not given)	Chlamy TAG active
COc1cc(OC)cc(C(=O)N2CCN(c3ccccn3)CC2)c1	none
c1cc2c(cc1CN1CCCCC1)OCO2	none
Clc1ccc(CN2CCC(N3CCCCCC3)CC2)cc1	none
Cc1ccccc1C(=O)Nc1ccccc1C(=O)NC1CCCCC1	none
Cc1ccc(C(=O)Nc2ccc(Cl)cc2C)cc1C	Chlamy TAG active
CCCN1CCC(N2CCN(c3ccc([N+](=O)[O-])cc3)CC2)CC1	none
CN1C(=O)C(=O)N(CC(=O)NCc2ccco2)C1=O	none
O=C(c1ccc2snnc2c1)N1CCCCCC1	none
Cc1cccc(CN2CCOCC2)c1	none
CC(CCc1ccc(O)cc1)NC1C2CC3CC(C2)CC1C3 (stereo not given)	Chlamy TAG active
Cn1c(SCC(=O)c2ccc(Cl)cc2)nc2ccccc2c1=O	none
Cc1ccccc1C(=O)Nc1sc(C)c(C)c1C(N)=O	none
CC(C(=O)NC1CCCCCC1)N(c1ccccc1)S(C)(=O)=O (stereo not given)	none
O=S(=O)(c1ccc(F)cc1)N1CCCC1	none
CCc1cccc(CC)c1NS(=O)(=O)c1ccc(OC)cc1	none
CCOc1ccccc1N(CC(=O)NCc1ccncc1)S(=O)(=O)c1ccc(C)cc1	none
O=S(=O)(c1ccc(F)cc1)N1CCN(C2CCCC2)CC1	none
COc1ccc(S(=O)(=O)N(CC(=O)Nc2ccccc2F)c2cc(C)cc(C)c2)cc1OC	none
COc1ccc(CNCc2ccc(OC)cc2)cc1	none
O=[N+]([O-])c1cccc(S(=O)(=O)Nc2ccccc2Cl)c1	none
c1cc(CN2CCSCC2)cs1	none
O=C1NNC(=O)C2C3c4ccccc4C(c4ccccc43)C12 (stereo not given)	none
Brc1ccc2ncnc(N3CCN(Cc4ccccc4)CC3)c2c1	Chlamy TAG active
C/C=C(\C)CN1CCN(c2ccc(C)cc2)CC1	Chlamy TAG active
Cc1ccccc1OCc1nnc(SCC(=O)NCC(=O)c2ccccc2)o1	none
O=C(Cc1ccccc1)Nc1ccc(-c2nc3ncccc3o2)cc1	none
O=C1N=NC(=O)c2ccccc21	none
Cc1ccccc1OCC(O)CN1CCN(CC(O)COc2ccccc2C)CC1 (stereo not given)	none
O=C(Nc1cccc(Cl)c1)c1ccc([N+](=O)[O-])cc1Cl	none
Clc1ccc(CN2CCCCCC2)cc1	Chlamy TAG active
CCCC(=O)Nc1cccc(-c2nc3ccccc3o2)c1C	none
Cc1ccc(NC(=O)CNC(=O)C2CCCCC2)cc1	none
O=C(Nc1cccc(Cl)c1)c1ccc(N2CCOCC2)c([N+](=O)[O-])c1	none
O=C(NCc1ccccn1)c1cc(-c2ccc3c(c2)OCO3)nc2ccccc12	none
Cc1cc(C)cc(NS(=O)(=O)c2cccs2)c1	none
COc1nc(OC)nc(Oc2ccccc2)n1	none
COc1ccc(C(=O)N2CCC(C(=O)Nc3cccc(SC)c3)CC2)cc1	none
COc1cc(C)c(C)cc1S(=O)(=O)NCCN1CCOCC1	none
Cc1onc(-c2ccccc2Cl)c1-c1nc(C2CCCCC2)no1	none
C/C=C(\C)CN1CCN(Cc2ccccc2)CC1	none
